Source: PubChem (several laboratories)
UGM FP inh – M. tuberculosis UGM enzyme inhibitors, primary screen, biochemical, fluorescence polarization, single point; inhibition, % at 10 µM; purified UGM, fluorescence polarization probe displacement; UDP-galactopyranose mutase (Mycobacterium tuberculosis (strain ATCC 25618 / H37Rv)), …; 320,000 compounds, 0.06% hits; in the data active means inhibition above about 10%, passing the limit was not always enough; inconclusive means no clear call, values can overlap the other calls
FadD28 FP inh – inhibitors of FadD28 bisubstrate probe binding, primary screen, biochemical, fluorescence polarization, single point; 360,000 compounds, 0.22% hits; inhibition, % at 12.5 µM; Mycobacterium tuberculosis FadD28 fatty-acid-AMP ligase; in the data active means inhibition above about 8.5%, passing the limit was not always enough; inconclusive means no clear call, values can overlap the other calls
Rv3671c inh – Rv3671c serine protease inhibitors, primary screen, biochemical, fluorescence polarization, M. tuberculosis H37Rv; inhibition, % at 5.96 µM; 320,000 compounds, 0.048% hits; P9WHR9; in the data active means inhibition above about 38%;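 further: extracellular domain of Rv3671c used as enzyme; 0% = enzyme with DMSO and 100% = no enzyme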
Target sequence (P9WHR9 whole entry, looked up, the tested form may be a part): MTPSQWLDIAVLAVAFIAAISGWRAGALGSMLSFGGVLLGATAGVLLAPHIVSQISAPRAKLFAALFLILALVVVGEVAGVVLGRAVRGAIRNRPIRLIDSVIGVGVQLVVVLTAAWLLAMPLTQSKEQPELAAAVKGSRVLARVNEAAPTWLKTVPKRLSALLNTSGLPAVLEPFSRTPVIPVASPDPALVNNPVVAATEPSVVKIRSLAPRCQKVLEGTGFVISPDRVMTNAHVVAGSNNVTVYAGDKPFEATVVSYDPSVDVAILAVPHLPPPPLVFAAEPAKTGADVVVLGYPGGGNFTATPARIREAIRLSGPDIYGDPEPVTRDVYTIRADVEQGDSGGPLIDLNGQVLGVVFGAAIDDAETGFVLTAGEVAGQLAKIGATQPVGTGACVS
TcdB GH inh – TcdB glycohydrolase inhibitors, primary screen, biochemical, single point, plate reader | TcdB glycohydrolase enzymatic assay | 350,000 compounds, 0.24% hits | inhibition, % at 9.99 µM | AID 652162, 2013 | Toxin B (Clostridioides difficile), P18177; in the data active means inhibition above about 10%
RecA intein inh – Mtb RecA intein splicing inhibitors, primary screen, biochemical, fluorescence, HTS; cell-free RecA intein splicing; 290,000 compounds, 0.75% hits; AID 2221, 2009; inhibition, % (test concentration not listed); Protein RecA (Mycobacterium tuberculosis (strain ATCC 25618 / H37Rv)), P9WHJ3; in the data active means inhibition above about 30%; inconclusive means no clear call, values can overlap the other calls;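 further: 0% = vehicle wells and 100% = reference inhibitor control wells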
Mtb BioA inh – M. tuberculosis BioA enzyme inhibitors, primary screen, biochemical, plate reader, single point, HTS. purified M. tuberculosis BioA enzyme. inhibition, % at 9.99 µM. 360,000 compounds, 0.096% hits. AID 602481, 2012; in the data active means inhibition above about 40%; inconclusive means no clear call, values can overlap the other calls
GFP chromo cs – counter-screen: blocks GFP chromophore formation, dose response, counter-screen, biochemical, fluorescence, homogeneous; shares compounds with RecA intein inh; EC50, µM; cell-free GFP chromophore formation; 2,100 compounds, 83% hits; call rule not given here
Starred values were filed as active, the others as inactive. Rows were chosen to be rich in hits. Some 0.97% of all compounds tested hit in one or more screens of this group.

Results for CCCN1C[C@@H](C)[C@H](OC)CN(C)C(=O)c2cc(NC(=O)c3cccc(F)c3)ccc2OC[C@H]1C ?
TcdB GH inh: 0; Mtb BioA inh: -1

What do the screens show for `O=C(N/N=C/c1cccc(OC2CSC2)c1)c1ccccc1O`?
UGM FP inh: 1; FadD28 FP inh: 0; Rv3671c inh: -13; RecA intein inh: -1; Mtb BioA inh: -1

How did O=C(CCl)Nc1ccc(N=Nc2ccccc2)cc1 do in these assays?
FadD28 FP inh: -2; TcdB GH inh: 0; RecA intein inh: 79*; Mtb BioA inh: -1; GFP chromo cs: 30*

Results for CS(=O)(=O)Nc1ccc2c(c1)[C@H]1C[C@H](CC(=O)O)O[C@@H](CO)[C@H]1O2 ?
TcdB GH inh: -1

Results for CCOc1ccccc1C1CC(=O)NC(SCC(=O)Nc2nccs2)=C1C#N (stereo unspecified) ?
UGM FP inh: 4; FadD28 FP inh: -5; Rv3671c inh: 0; RecA intein inh: 3; Mtb BioA inh: 0

What do the screens show for `COc1cc(/C=C2/SC(=S)N(Cc3ccccc3)C2=O)ccc1OCC(=O)O`?
UGM FP inh: -2; FadD28 FP inh: 0; Rv3671c inh: -24; TcdB GH inh: 1; RecA intein inh: 37*; Mtb BioA inh: -1; GFP chromo cs: 33*

What do the screens show for `CN1CCc2nc(SCC(=O)Nc3ccc(OC(F)(F)F)cc3)c(C#N)c(-c3cccs3)c2C1`?
UGM FP inh: 0; FadD28 FP inh: -3; Rv3671c inh: -3; RecA intein inh: 88*; GFP chromo cs: 3.9*

What do the screens show for `COc1ccc(C(=O)Nc2c(O)ccc3ccccc23)cc1`?
UGM FP inh: 3; FadD28 FP inh: -4; Rv3671c inh: -5; TcdB GH inh: -4; RecA intein inh: 0; Mtb BioA inh: 7

What do the screens show for `C[C@@H]1CN([C@H](C)CO)C(=O)c2cccc(NS(=O)(=O)c3ccc(F)cc3)c2O[C@@H]1CN(C)C(=O)Nc1ccc2c(c1)OCO2`?
TcdB GH inh: 0; Mtb BioA inh: 0

What do the screens show for `CCN(C(=O)COC(=O)c1cc(=O)[nH]c2ccccc12)c1c(N)n(Cc2ccccc2)c(=O)[nH]c1=O`?
FadD28 FP inh: -1; TcdB GH inh: 1; Mtb BioA inh: -4

Results for N#CCCn1cc(C=C2C(=O)NC(=O)NC2=O)c(-c2ccccc2)n1 ?
UGM FP inh: 0; FadD28 FP inh: 0; Rv3671c inh: -1; TcdB GH inh: 1; RecA intein inh: -1

What do the screens show for `CC1=C(CC(=O)c2ccccc2)C(=O)c2ccccc2C1=O`?
UGM FP inh: 2; FadD28 FP inh: -4; Rv3671c inh: -57; RecA intein inh: 43*; Mtb BioA inh: -1; GFP chromo cs: 26*

Results for COc1ccc(Cc2c(-c3ccc(F)cc3)nc3ccc(C)cn23)c(C)c1 ?
TcdB GH inh: 1

How did Cc1ccc(S(=O)(=O)N[C@@H]2CC[C@@H](CCn3cc(C4CC4)nn3)O[C@H]2CO)cc1 do in these assays?
TcdB GH inh: 2; Mtb BioA inh: -1

How did CC(C)CC#Cc1cnc2c(c1)C(=O)N([C@H](C)CO)C[C@H](C)[C@H](CN(C)Cc1ccccc1)O2 do in these assays?
TcdB GH inh: 1

How did COc1cc(/C=N/NC(=O)CC2(C)OCCCO2)ccc1OCc1ccccc1 do in these assays?
UGM FP inh: -1; FadD28 FP inh: -5; Rv3671c inh: -21; RecA intein inh: 39*; GFP chromo cs: 3.1*

What do the screens show for `COc1ccc(S(=O)(=O)N(C)C[C@@H]2Oc3ccc(NC(=O)Nc4ccc5c(c4)OCO5)cc3C(=O)N([C@H](C)CO)C[C@@H]2C)cc1`?
TcdB GH inh: 0; Mtb BioA inh: -1

Results for CCCCCn1c(N)c(C(=O)NCc2cccs2)c2nc3ccccc3nc21 ?
UGM FP inh: 3; Rv3671c inh: -96; RecA intein inh: 82*; GFP chromo cs: 3.2*

Results for O=C(CSCc1cc(=O)[nH][nH]1)Nc1ccc(F)cc1 ?
UGM FP inh: 0; FadD28 FP inh: -3; Rv3671c inh: -12; TcdB GH inh: 0; RecA intein inh: 85*; GFP chromo cs: 12*

Results for C/C(=C/CCC(C)C1CCC2(C)C3CCC4C(C)(C)C(=O)CCC4(C)C3=CCC12C)C(=O)O (stereo unspecified) ?
RecA intein inh: 17

What do the screens show for `CCNC(=O)C[C@@H]1CC[C@@H]2[C@@H](COc3ccc(NC(=O)c4cc(C)on4)cc3C(=O)N2C)O1`?
TcdB GH inh: 1; Mtb BioA inh: 0

How did C[C@@H]1CN([C@@H](C)CO)C(=O)c2cc(C3=CCCCC3)cnc2O[C@@H]1CN(C)C(=O)Nc1ccccc1 do in these assays?
TcdB GH inh: 2; Mtb BioA inh: 4

What do the screens show for `C[C@@H]1CN([C@H](C)CO)C(=O)c2cc(C3=CCCC3)cnc2O[C@@H]1CN(C)Cc1ccccn1`?
TcdB GH inh: 0; Mtb BioA inh: -3

How did Cc1cccc(N(Cc2ccccc2)C(=O)CCl)c1 do in these assays?
FadD28 FP inh: 0; TcdB GH inh: 1; RecA intein inh: 58*; GFP chromo cs: 9.9*

Results for CN(CCc1cnn(C)c1)C(=O)C1CCC(=O)N(CC2CCCCC2)C1 (stereo unspecified) ?
UGM FP inh: 1; FadD28 FP inh: 0; Rv3671c inh: -3; TcdB GH inh: 2; RecA intein inh: 46*; Mtb BioA inh: 0; GFP chromo cs: >38

What do the screens show for `Cc1[nH]nc2c1C1(CCN(C(=O)c3ccccc3)CC1)C(C#N)=C(N)O2`?
UGM FP inh: -3; FadD28 FP inh: 0; Rv3671c inh: 9; RecA intein inh: 79*; Mtb BioA inh: 1; GFP chromo cs: 13*

Results for O=C(c1cccc(F)c1)N1CC2(C1)[C@H](c1ccccc1)[C@@H](CO)N2C(=O)C1CCC1 ?
TcdB GH inh: 0

How did CC(OC(=O)c1cc(O)c2ccccc2c1O)C(=O)Nc1ccc(C(N)=O)cc1 (stereo unspecified) do in these assays?
UGM FP inh: -1; FadD28 FP inh: 2; Rv3671c inh: -25; TcdB GH inh: 1; RecA intein inh: 73*; Mtb BioA inh: 4; GFP chromo cs: 5.2*
